Assay results from PubChem BioAssay (NCATS).
Values joined by “and” are separate entries in the source; they are usually repeats but may differ in a detail not shown here. Equal entries are not always repeated. Results filed as inconclusive are left out. Active and inactive are the calls of the source. Calls follow the shape of the dose curve; as a rule, active = well fitted inhibition curve with a large enough effect; inconclusive = small, poorly fitted or top-dose-only effect; inactive = flat fitted curve, though single readings scatter.

How the values were obtained:
GB4 = experiment: qHTS profiling for inhibitors of Plasmodium falciparum proliferation (AID 504749); details: P. falciparum in erythrocytes, SYBR Green DNA, 72 h; series mostly up to 28.7 µM
Procedure, shortened: (§1)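 P. falciparum-infected erythrocytes (0.3% parasitemia, 2.5% hematocrit) incubated with compound 72 h at 37 C, 5% CO2. Parasite DNA detected by SYBR Green after lysis, overnight at room temperature; normalised to 0.29 uM artemisinin and DMSO.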

HB3 = experiment: as above; details: P. falciparum in erythrocytes, SYBR Green DNA, 72 h; series mostly up to 28.7 µM
Procedure, shortened: as §1

ICS = experiment: as above; details: P. falciparum in erythrocytes, SYBR Green DNA, 72 h; series mostly up to 28.7 µM
Procedure, shortened: as §1

JCK = experiment: as above; details: P. falciparum in erythrocytes, SYBR Green DNA, 72 h; series mostly up to 28.7 µM
Procedure, shortened: as §1

N140 = experiment: as above; details: P. falciparum in erythrocytes, SYBR Green DNA, 72 h; series mostly up to 28.7 µM
Procedure, shortened: as §1

P93_24 = experiment: as above; details: P. falciparum in erythrocytes, SYBR Green DNA, 72 h; series mostly up to 28.7 µM
Procedure, shortened: as §1

P94_40 = experiment: as above; details: P. falciparum in erythrocytes, SYBR Green DNA, 72 h; series mostly up to 28.7 µM
Procedure, shortened: as §1

PAD = experiment: as above; details: P. falciparum in erythrocytes, SYBR Green DNA, 72 h; series mostly up to 28.7 µM
Procedure, shortened: as §1

PC15 = experiment: as above; details: P. falciparum in erythrocytes, SYBR Green DNA, 72 h; series mostly up to 28.7 µM
Procedure, shortened: as §1

PC26 = experiment: as above; details: P. falciparum in erythrocytes, SYBR Green DNA, 72 h; series mostly up to 28.7 µM
Procedure, shortened: as §1

PC49 = experiment: as above; details: P. falciparum in erythrocytes, SYBR Green DNA, 72 h; series mostly up to 28.7 µM
Procedure, shortened: as §1

SC27B = experiment: as above; details: P. falciparum in erythrocytes, SYBR Green DNA, 72 h; series mostly up to 28.7 µM
Procedure, shortened: as §1

TAB109 = experiment: as above; details: P. falciparum in erythrocytes, SYBR Green DNA, 72 h; series mostly up to 28.7 µM
Procedure, shortened: as §1

TAB113 = experiment: as above; details: P. falciparum in erythrocytes, SYBR Green DNA, 72 h; series mostly up to 28.7 µM
Procedure, shortened: as §1

TAB165 = experiment: as above; details: P. falciparum in erythrocytes, SYBR Green DNA, 72 h; series mostly up to 28.7 µM
Procedure, shortened: as §1

W2 = experiment: as above; details: P. falciparum in erythrocytes, SYBR Green DNA, 72 h; series mostly up to 28.7 µM
Procedure, shortened: as §1

CRL-7250 = normal cell line; experiment: Cytotoxic Profiling of Annotated Libraries Using Quantitative High-Throughput Screening (AID 1296008); details: Five cell lines viability, CellTiter-Glo ATP luminescence, 48-72 h; max response: active compounds read low; as to max response: % is scaled to controls: 0 for no effect and ±100 for the full control effect
Procedure, shortened: (§2)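 Cells exposed to compounds for 48 or 72 hr at 37 degrees Celsius. Viability read as ATP-coupled luminescence with CellTiter-Glo after 10 min at room temperature.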

HEK293 = experiment: as above; details: Five cell lines viability, CellTiter-Glo ATP luminescence, 48-72 h; max response: active compounds read low
Procedure, shortened: as §2

HaCat = experiment: as above; details: Five cell lines viability, CellTiter-Glo ATP luminescence, 48-72 h; max response: active compounds read low
Procedure, shortened: as §2

KB-3-1 = experiment: as above; details: Five cell lines viability, CellTiter-Glo ATP luminescence, 48-72 h; max response: active compounds read low
Procedure, shortened: as §2
Also: nearly all actives have a fitted effect of over 60% in size.
Potency is read from the fitted curve at half-maximal effect.

COc1ccc(C2C(=O)c3ccccc3C2=O)cc1
inactive: Potency (GB4) | Potency (HB3) | Potency (ICS) | Potency (JCK) | Potency (N140) | Potency (P93_24) | Potency (P94_40) | Potency (PAD) | Potency (PC15) | Potency (PC26) | Potency (PC49) | Potency (SC27B) | Potency (TAB109) | Potency (TAB113) | Potency (TAB165) | Potency (W2) | max response (CRL-7250) -6.18% | max response (HEK293) -6.61% | outcome (HaCat) | max response (KB-3-1) 1.39%

COC(=O)C1=C(C)NC(C)=C(C(=O)O[C@@H]2CCCN(Cc3ccccc3)C2)[C@@H]1c1cccc([N+](=O)[O-])c1
active: Potency (CRL-7250) 15 µM | Potency (HEK293) 11.9 µM and 8.2 µM
inactive: max response (HaCat) -9.72% | max response (KB-3-1) 7.74%

NC[C@H]1O[C@H](O[C@H]2[C@H](O)[C@@H](O[C@H]3O[C@H](CO)[C@@H](O)[C@H](N)[C@H]3O)[C@H](N)C[C@@H]2N)[C@H](N)[C@@H](O)[C@@H]1O
inactive: max response (CRL-7250) -9.82% | max response (HEK293) -0.173% | outcome (HaCat) | max response (KB-3-1) -1.35% and -3.36%

COc1cc(C=C2CCC/C(=C\c3ccc(O)c(OC)c3)C2=O)ccc1O
active: Potency (CRL-7250) 15 µM

Cc1nc2n(c(=O)c1CCN1CCC(c3noc4cc(F)ccc34)CC1)CCC[C@H]2O
inactive: max response (CRL-7250) -3.73% | outcome (CRL-7250) | max response (HEK293) -1.89% | outcome (HEK293) | outcome (HaCat) | max response (KB-3-1) -12.7% and -2.14%

COc1cccc2c1C(=O)c1c(O)c3c(c(O)c1C2=O)C[C@@](O)(C(=O)CO)C[C@@H]3O[C@H]1C[C@H](N)[C@H](O)[C@H](C)O1
active: Potency (CRL-7250) 1.33 µM | Potency (HEK293) 266 nM | Potency (HaCat) 0.944 µM
inactive: max response (KB-3-1) -13.1%

Oc1cc(O)c2c(c1)O[C@H](c1ccc(O)c(O)c1)[C@H](O)C2
inactive: max response (CRL-7250) -5.79% | outcome (HEK293) | max response (HaCat) 4.8% | max response (KB-3-1) -0.959%

CN1[C@@H]2CC[C@H]1CC(OC(=O)c1c[nH]c3ccccc13)C2 (stereo partly specified)
inactive: max response (CRL-7250) -2.71% | outcome (CRL-7250) | max response (HEK293) 4.73% | outcome (HEK293) | max response (HaCat) 0.428% | outcome (HaCat) | max response (KB-3-1) -8.86% and -5.38%

CC1(C)O[C@@H]2C[C@H]3[C@@H]4C[C@H](F)C5=CC(=O)C=C[C@]5(C)[C@H]4[C@@H](O)C[C@]3(C)[C@]2(C(=O)CO)O1
inactive: max response (CRL-7250) -27.4% | max response (HEK293) -23.8%

CC(=O)O[C@]1(C(C)=O)CC[C@H]2[C@@H]3C[C@H](C)C4=CC(=O)CC[C@]4(C)[C@H]3CC[C@@]21C
active: Potency (HEK293) 15000 nM
inactive: outcome (CRL-7250) | max response (HaCat) -32.7% and 2.19% | max response (KB-3-1) 9.44% | outcome (KB-3-1)

CCCC(=O)O[C@]1(C(=O)CO)CC[C@H]2[C@@H]3CCC4=CC(=O)CC[C@]4(C)[C@H]3[C@@H](O)C[C@@]21C
inactive: max response (CRL-7250) -24.4% | outcome (HEK293) | max response (HaCat) -4.75% | max response (KB-3-1) 1.39%

CNC(=O)CN(CCN(CCN(CC(=O)[O-])CC(=O)NC)CC(=O)[O-])CC(=O)[O-].O.[Gd+3]
inactive: outcome (CRL-7250) | outcome (HEK293) | max response (HaCat) -1.56% | max response (KB-3-1) -5.37% and -4.64%

COC(=O)CCc1ccc(OCC(O)CNC(C)C)cc1 (stereo unspecified)
inactive: max response (CRL-7250) -4.17% and 4.01% | max response (HEK293) 1.57% and 1.48% | max response (HaCat) -0.177% | outcome (HaCat) | max response (KB-3-1) 4.51% and -9.53%

CCOC(=O)OC(C)OC1=C(C(=O)Nc2ccccn2)N(C)S(=O)(=O)c2ccccc21 (stereo unspecified)
inactive: Potency (GB4) | Potency (HB3) | Potency (ICS) | Potency (JCK) | Potency (N140) | Potency (P93_24) | Potency (P94_40) | Potency (PAD) | Potency (PC15) | Potency (PC26) | Potency (PC49) | Potency (SC27B) | Potency (TAB109) | Potency (TAB113) | Potency (TAB165) | outcome (CRL-7250) | outcome (HEK293) | outcome (HaCat) | max response (KB-3-1) 2.11%

CN(C)CC/C=C1/c2ccccc2COc2ccc(CC(=O)O)cc21
inactive: max response (CRL-7250) 2.78% | max response (HEK293) 1.17% | max response (HaCat) -4.81% | max response (KB-3-1) -7.2%

C[C@]12C=CC(=O)C=C1[C@@H](F)C[C@@H]1[C@@H]2[C@@H](O)C[C@@]2(C)[C@H]1CC[C@]2(O)C(=O)CO
inactive: max response (CRL-7250) 1.95% | max response (HEK293) -9.41% | max response (HaCat) -4.4% | max response (KB-3-1) 8% and -2.32%

NC(CS)C(=O)O (stereo unspecified)
active: Potency (HB3) 8.91 µM | Potency (ICS) 2 µM | Potency (N140) 11.2 µM | Potency (P93_24) 10 µM | Potency (P94_40) 12.6 µM | Potency (TAB109) 10 µM | Potency (TAB113) 10 µM | Potency (W2) 4.26 µM
inactive: outcome (CRL-7250) | max response (HEK293) -10% | outcome (HaCat) | max response (KB-3-1) -0.484%

CCOc1ccc(Cc2nccc3cc(OCC)c(OCC)cc23)cc1OCC
active: Potency (JCK) 10 µM | Potency (CRL-7250) 15 µM | Potency (HEK293) 7500 nM
inactive: Potency (ICS) | Potency (N140) | Potency (P93_24) | Potency (P94_40) | Potency (PAD) | Potency (PC15) | Potency (SC27B) | Potency (TAB109) | Potency (TAB113) | max response (HaCat) -22.8% | max response (KB-3-1) 1.15%

O=C1OCCN1/N=C/c1ccc([N+](=O)[O-])o1
inactive: Potency (PC15) | max response (CRL-7250) -8.39% | max response (HEK293) -25% | outcome (HaCat) | max response (KB-3-1) -3.42%
active: Potency (ICS) 7.94 µM | Potency (P93_24) 11.2 µM | Potency (TAB109) 7.94 µM | Potency (TAB165) 11.2 µM | Potency (W2) 15.1 µM

COCc1c(C(C)C)nc(C(C)C)c(/C=C/[C@@H](O)C[C@@H](O)CC(=O)O)c1-c1ccc(F)cc1
inactive: Potency (GB4) | Potency (HB3) | Potency (ICS) | Potency (JCK) | Potency (N140) | Potency (P93_24) | Potency (P94_40) | Potency (PAD) | Potency (PC15) | Potency (PC26) | Potency (PC49) | Potency (TAB109) | Potency (TAB113) | Potency (TAB165)
active: Potency (CRL-7250) 0.0596 µM | Potency (HEK293) 531 nM | Potency (HaCat) 0.841 µM | Potency (KB-3-1) 1.84 µM
